From PubChem BioAssay AID504840 (Johns Hopkins Ion Channel Center, 2011)
Out of some 1,500 compounds screened, about 890 (59%) were called active.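 The calls were made as follows: active = inhibition of the choline-evoked signal at any tested dose together with a fitted dose-response curve; inactive = no inhibition at any dose or no curve.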 The set was probably picked from earlier hits. Not all results are given here. Results with a measured potency or affinity are listed apart.

The compounds below were run against High affinity choline transporter 1 (Homo sapiens) (UniProt Q9GZV3) (assay: CHT inhibitors, dose response, cell-based, 5-point CRC, membrane potential dye (AID 504840)). Details: HEK293-CHT, choline-induced depolarization, CHT with LV-to-AA double alanine mutation; series mostly up to 37 µM.
Chain of High affinity choline transporter 1 (Homo sapiens) (Q9GZV3 whole entry, looked up): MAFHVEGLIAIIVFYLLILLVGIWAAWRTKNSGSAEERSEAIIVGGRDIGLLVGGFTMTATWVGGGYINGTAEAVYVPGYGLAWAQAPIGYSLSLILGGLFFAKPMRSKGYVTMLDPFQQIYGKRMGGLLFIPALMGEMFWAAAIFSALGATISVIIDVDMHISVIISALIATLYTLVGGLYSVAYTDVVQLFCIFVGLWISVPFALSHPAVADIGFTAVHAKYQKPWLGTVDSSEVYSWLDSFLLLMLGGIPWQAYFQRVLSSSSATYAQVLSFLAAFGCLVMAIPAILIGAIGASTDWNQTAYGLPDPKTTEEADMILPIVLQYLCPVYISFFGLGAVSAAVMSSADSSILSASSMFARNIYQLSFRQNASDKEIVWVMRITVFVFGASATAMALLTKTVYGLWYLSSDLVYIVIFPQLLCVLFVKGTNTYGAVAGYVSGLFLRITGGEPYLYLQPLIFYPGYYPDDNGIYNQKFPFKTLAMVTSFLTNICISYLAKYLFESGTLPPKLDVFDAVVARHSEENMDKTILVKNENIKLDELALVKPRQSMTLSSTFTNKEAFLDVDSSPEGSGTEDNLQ

outcome, inactive:
CCC(Oc1ccc(C)cc1)C(=O)Nc1ccc(S(=O)(=O)Nc2nccs2)cc1 (stereo not drawn)
Cc1ccccc1OC(C)C(=O)Nc1ccc(S(=O)(=O)Nc2nccs2)cc1 (stereo not drawn)
O=C(Nc1ccccc1OC(F)F)c1cccc(S(=O)(=O)N2CCCC2)c1
CC(NCc1ccc(F)cc1)C(=O)Nc1cc(S(=O)(=O)N2CCCCC2)ccc1Cl (stereo not drawn)
Cc1cc(C)n2nc(SCc3cccc(S(=O)(=O)N(C)C)c3)nc2n1
CCOC(=O)C1CCCN(C(=O)Cc2c(F)cccc2Cl)C1 (stereo not drawn)
CSc1ccc(C(=O)C2CCCN(C(=O)c3nonc3C)C2)cc1 (stereo not drawn)
Cc1ccc(SCC2(O)CCN(C(=O)c3ccc(Cl)cc3)CC2)cc1
O=C(Cc1ccccc1F)c1ccc(O)cc1O
Cc1sc(NC(=O)c2ccco2)nc1-c1ccccc1
O=c1c2ccccc2nc(-c2ccccc2)n1Cc1ccco1
CC1CCCCN1C(=O)c1ccc(C(=O)Nc2ccc(F)cc2)cc1 (stereo not drawn)
O=C(CCc1ccccc1)NNC(=S)NC(=O)c1ccc(Cl)cc1
COc1cccc(N2C(=O)N(c3ccccc3)C3CS(=O)(=O)CC32)c1 (stereo not drawn)
CCCCCn1c(=O)[nH]c2cc(C(=O)NCCCN3CCCCC3CC)ccc2c1=O (stereo not drawn)
CCN(CC)CCCN1C=C2C(=O)C(C)(OC(=O)CCC(=O)OC)C(=O)C=C2C=C1C1CC1 (stereo not drawn)
CC(Oc1ccc2ccccc2c1)C(=O)NNC(=S)NC(=O)c1ccco1 (stereo not drawn)
Cc1ccc(OCC(=O)NNC(=S)NC(=O)C(C)(C)C)c(Br)c1
CCCCCc1cc(=O)oc2c(C(CCN3CCCCC3)c3cc(OC)c(OC)c(OC)c3)c(OC)cc(OC)c12 (stereo not drawn)
COc1cc(CN(C)Cc2cc(=O)n3ccsc3n2)ccc1OC(F)F
COc1ccc(CNC(=O)[C@H](C)NC(=O)N2CCn3c2nc2ccccc23)cc1
O=C(Cn1nc(C(F)(F)F)c2c1CCC2)NCc1ccc(F)cc1
O=C(O)CN1C(=O)/C(=C/C=C/c2ccccc2)SC1=S
CC(=O)NC(CC(=O)NCCN1C(=O)S/C(=C\c2ccccc2)C1=O)c1ccccc1 (stereo not drawn)
CN1CCN(C(=O)CCN2C(=O)S/C(=C/c3ccc(Cl)cc3)C2=O)CC1
COc1ccc(/C=C2/SC(=S)N(CCCC(=O)N3CCN(C)CC3)C2=O)cc1
CN1CCN(C(=O)CCN2C(=O)/C(=C/c3cccc(Br)c3)SC2=S)CC1
CC(/C=C1\NC(=S)NC1=O)=C\c1ccccc1
CCC(C(=O)N1CCOCC1)n1c(C(=O)OC)cc2occc21 (stereo not drawn)
Cc1nc(SCC(=O)NC(=O)NCc2ccccc2)nc(C)c1C
C=CCn1c(SCC(=O)NC(=O)NC2CCCC2)nnc1C1CCCCC1
CC(=O)Nc1cccc(C(=O)OC(C)C(=O)Nc2ccc(S(=O)(=O)N3CCCC3)cc2)c1 (stereo not drawn)
CC(=O)Nc1cc(NC(C)=O)cc(C(=O)OC(C)C(=O)Nc2ccc(S(=O)(=O)N3CCCC3)cc2)c1 (stereo not drawn)
CN(c1cccc(NC(=O)Nc2cccc(Cl)c2)c1)S(C)(=O)=O
CC1CCC(NC(=O)CCn2ccc3cc(S(=O)(=O)N4CCCC4)ccc32)CC1 (stereo not drawn)
Cc1ccc(S(=O)(=O)N2CCCCC2)cc1NC(=O)CSc1nncn1-c1ccccc1
Cc1cc(C)n2c(SCC(=O)NC3CCCCC3C)nnc2n1 (stereo not drawn)
CC1CCCCC1NC(=O)c1ccc2c(c1)[nH]c(=O)n2C1CCCC1 (stereo not drawn)
CCCc1nc2oc3c(NCC4CCCO4)ncnc3c2c2c1COC(C)(C)C2 (stereo not drawn)
CCCN(CCC)Cc1c(C(=O)N/N=C/C(C)=C\c2ccco2)nnn1-c1nonc1N
COc1ccccc1C(=O)NC1CCN(C(=S)NCCc2ccccc2)CC1
Cc1ccc(OCC(O)Cn2c(=N)n(Cc3ccccc3)c3ccccc32)cc1 (stereo not drawn)
COc1ccc(OCC(O)Cn2c(=N)n(Cc3ccccc3)c3ccccc32)cc1 (stereo not drawn)
Cc1ccc(/C=C2\SC(=S)N(c3c(C)n(C)n(-c4ccccc4)c3=O)C2=O)cc1
Cc1ccc(S(=O)(=O)NC2=C(N3CCN(Cc4ccccc4)CC3)C(=O)c3ccccc3C2=O)cc1
COc1cc(/C=C2/S/C(=N/S(=O)(=O)Cc3ccccc3)NC2=O)c([N+](=O)[O-])cc1OC
COc1ccc(NC(=O)CSc2nccn2Cc2ccccc2)cc1
CCN(C(=O)c1cc2c(=O)n3ccccc3nc2n1CCCOC)C1CCCCC1
O=C(NCCCn1ccnc1)C(=O)c1cn(CC(=O)N2CCCCCC2)c2ccccc12
O=C(c1cn(-c2ccccc2)nc1-c1ccc(Cl)cc1)N1CCOCC1
N/C(=N\O)c1ccc(N2CCN(c3ncccc3C(F)(F)F)CC2)nc1
O=S(=O)(NCc1csc(-c2cccs2)n1)c1ccc(Cl)cc1
CCOc1ccc([C@@H]2CC=C(C(=O)O)[C@H](c3cccc(Cl)c3)N2S(=O)(=O)c2ccc(C)cc2)cc1
Cc1ccc(S(=O)(=O)N2[C@@H](c3ccc(F)cc3)C(C(=O)O)=CC[C@H]2c2ccc(C(C)C)cc2)cc1
CCn1c(N2CCN(S(=O)(=O)c3ccc(Cl)cc3)CC2)nc2ccccc21
COc1ccccc1OCC(=O)NCCS(=O)(=O)N1CCN(c2ccccc2)CC1
CCCCn1c(SCC(=O)Nc2cccc(OC)c2)nc2ccc(N3CCOCC3)cc2c1=O
CCOC(=O)c1ccc(CC(=O)c2ccc(O)cc2O)o1
CCCc1cc(C(=O)Cc2ccc(F)cc2)c(O)cc1O
Cc1ccc(-n2c(C)cc(=O)cc2C)c(C)c1
CCCOc1ccc(C(=O)NNC(=S)NC(=O)c2ccco2)cc1
CC[C@H](C)[C@H](NC(=O)c1ccc(Cl)cc1)C(=O)OCC(=O)c1ccc2c(c1)NC(=O)CO2
CC(NC(=O)/C(C#N)=C/c1ccc([N+](=O)[O-])o1)c1ccccc1 (stereo not drawn)
CCCCNC(=O)/C(C#N)=C/c1ccc(-c2ccc(S(=O)(=O)N3CCOCC3)cc2)o1
Cc1ccc(N=Cc2cc(Cc3ccccc3Cl)cc([N+](=O)[O-])c2O)c(O)c1
CN1C[C@@H]2C(c3ccc(C(F)(F)F)cc3)C3(c4cccnc4)CC2(C3)[C@H]1c1ccccc1 (stereo partly drawn)
COc1cc(C(CCN2CCCCC2)c2c(OC)cc(OC)c3c(-c4ccccc4)cc(=O)oc23)cc(OC)c1OC (stereo not drawn)
COCCCn1c(SCC(=O)Nc2sc3c(c2C#N)CCCC3)nnc1-c1ccncc1
CCN(CC(=O)NCc1cccs1)S(=O)(=O)c1ccc(C(C)C)cc1
Cc1ccc(C(=O)CSc2n[nH]c(-c3ccco3)n2)cc1C
CS(=O)(=O)n1nc(OC(=O)c2cccc3ccccc23)cc1N
O=C(O)c1ccccc1NSc1ccccc1[N+](=O)[O-]
COc1ccc(Cc2nnc(NC(=O)c3ccccc3[N+](=O)[O-])s2)cc1
COc1ccc(C(CCN2CCCC(C)C2)c2c(OC)cc(OC)c3c(-c4ccccc4)cc(=O)oc23)cc1 (stereo not drawn)
COc1ccc(C(CCN2CCCC2)c2c(OC)cc(OC)c3c(-c4ccccc4)cc(=O)oc23)cc1 (stereo not drawn)
COc1cc(OC)c2c(-c3ccccc3)cc(=O)oc2c1C(CCN1CCCC(C)C1)c1ccc(N(C)C)cc1 (stereo not drawn)
COc1cc(OC)c2c(-c3ccccc3)cc(=O)oc2c1C(CCN1CCCCC1)c1ccc2c(c1)OCO2 (stereo not drawn)
COc1cc(OC)c2c(-c3ccccc3)cc(=O)oc2c1C(CCN1CCCC1)c1ccc2c(c1)OCO2 (stereo not drawn)
COc1cc(OC)c2c(-c3ccccc3)cc(=O)oc2c1C(CCN1CCCCC1)c1ccc(N(C)C)cc1 (stereo not drawn)
O=C(Nc1nonc1-c1ccc(Cl)cc1)c1ccco1
Cc1ccc[n+](CC(=O)Nc2cc(C(F)(F)F)ccc2N2CCOCC2)c1
COc1ccc(N(C)S(=O)(=O)c2cccc(C(=O)NC3CCC(C)CC3)c2)cc1 (stereo not drawn)
CC(=O)N1CCN(S(=O)(=O)c2cccc(C(=O)NC3CCC(C)CC3)c2)CC1 (stereo not drawn)
CC1CCCC(NC(=O)c2cccc(N3CCCC3=O)c2)C1C (stereo not drawn)
CN1CCN(S(=O)(=O)c2cccc(C(=O)NC3CCCc4ccccc43)c2)CC1 (stereo not drawn)
Cc1ccnc(SCc2cc(=O)c(OC(=O)c3ccc(S(=O)(=O)N(C)C)cc3)co2)n1
Cc1cc(C)nc(SCc2cc(=O)c(OC(=O)c3cc([N+](=O)[O-])ccc3Cl)co2)n1
O/N=C/c1ccnc(SCc2ccccc2)n1
CCCCNS(=O)(=O)c1ccc2nc(SCC(=O)c3ccccc3OC)[nH]c2c1
Cc1cc(=O)[nH]c(SCC(=O)c2ccc(C)c(C)c2)n1
C=CCNS(=O)(=O)c1ccc(N2C(=O)c3ccccc3C2=O)cc1
CC(NC(=O)c1ccc(N2CCNCC2)c([N+](=O)[O-])c1)C12CC3CC(CC(C3)C1)C2 (stereo not drawn)
Cc1[nH]n(-c2cccc(Cl)c2)c(=O)c1-c1ccccc1
COc1ccc2c(c1)CC(C)C/C2=N\NC(=O)c1ccco1 (stereo not drawn)
NC(=O)CC(NC(=O)c1ccc(Br)cc1)c1ccc(N2CCCCCC2)c([N+](=O)[O-])c1 (stereo not drawn)
NC(=O)CC(NC(=O)c1ccc(Br)cc1)c1ccc(N2CCCCCCC2)c([N+](=O)[O-])c1 (stereo not drawn)
CCC(CC)Nc1ccc(C(CC(N)=O)NC(=O)c2ccccc2)cc1[N+](=O)[O-] (stereo not drawn)
NC(=O)CC(NC(=O)c1ccccc1)c1ccc(N2CCc3ccccc3C2)c([N+](=O)[O-])c1 (stereo not drawn)
